Source: PubChem BioAssay AID1053173 (Broad Institute, 2014)
Hit rate of the full screen: of about 1,500 compounds, about 390 (26%) were called active. No rule for the calls is given here. The list is a sample of the results. Entries with a potency or affinity are not part of this list.

target: Histone-lysine N-methyltransferase NSD2 (Homo sapiens) (UniProt O96028); assay: blockers of NSD2 H4 peptide methylation – biochemical, AlphaScreen, cherry-picked samples, dose response (AID 1053173); settings: 120 min; series mostly up to 10 µM; activity change, negative = inhibition: at the top concentration;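 also: 0% = neutral control wells and -100% = positive control wells on each plate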
Sequence (O96028 whole entry, looked up): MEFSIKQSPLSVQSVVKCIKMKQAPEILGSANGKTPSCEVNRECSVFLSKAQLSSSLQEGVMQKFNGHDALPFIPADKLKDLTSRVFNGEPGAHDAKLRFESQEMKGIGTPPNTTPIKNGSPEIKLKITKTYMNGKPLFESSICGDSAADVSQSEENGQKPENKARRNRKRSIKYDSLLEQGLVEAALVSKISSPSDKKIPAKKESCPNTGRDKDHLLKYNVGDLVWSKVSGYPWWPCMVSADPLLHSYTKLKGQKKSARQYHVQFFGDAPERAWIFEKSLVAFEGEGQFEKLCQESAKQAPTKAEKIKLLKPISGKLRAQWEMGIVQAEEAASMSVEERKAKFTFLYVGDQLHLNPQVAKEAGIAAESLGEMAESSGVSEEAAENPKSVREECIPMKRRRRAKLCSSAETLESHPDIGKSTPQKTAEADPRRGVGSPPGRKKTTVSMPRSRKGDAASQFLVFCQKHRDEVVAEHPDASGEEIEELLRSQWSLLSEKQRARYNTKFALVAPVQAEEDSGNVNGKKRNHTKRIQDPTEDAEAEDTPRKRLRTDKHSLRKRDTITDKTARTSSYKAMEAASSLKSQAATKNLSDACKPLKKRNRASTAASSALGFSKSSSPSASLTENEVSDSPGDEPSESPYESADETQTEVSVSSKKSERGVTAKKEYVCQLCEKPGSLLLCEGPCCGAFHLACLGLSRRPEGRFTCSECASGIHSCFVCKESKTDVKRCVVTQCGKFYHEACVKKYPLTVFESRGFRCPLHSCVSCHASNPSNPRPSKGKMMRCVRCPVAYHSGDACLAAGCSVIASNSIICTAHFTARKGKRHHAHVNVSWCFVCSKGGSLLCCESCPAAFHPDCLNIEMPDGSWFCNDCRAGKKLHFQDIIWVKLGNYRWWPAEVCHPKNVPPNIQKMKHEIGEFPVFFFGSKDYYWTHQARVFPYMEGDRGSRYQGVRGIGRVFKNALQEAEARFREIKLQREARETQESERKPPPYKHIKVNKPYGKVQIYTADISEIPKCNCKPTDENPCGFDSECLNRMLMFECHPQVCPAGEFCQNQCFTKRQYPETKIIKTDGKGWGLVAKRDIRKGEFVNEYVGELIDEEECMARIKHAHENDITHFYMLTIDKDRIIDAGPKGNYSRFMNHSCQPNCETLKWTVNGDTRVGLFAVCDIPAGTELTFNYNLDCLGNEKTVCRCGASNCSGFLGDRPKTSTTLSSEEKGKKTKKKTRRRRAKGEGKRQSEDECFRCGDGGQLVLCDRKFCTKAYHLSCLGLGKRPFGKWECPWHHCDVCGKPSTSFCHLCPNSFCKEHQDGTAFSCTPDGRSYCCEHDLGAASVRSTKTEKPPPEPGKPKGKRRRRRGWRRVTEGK

Activity change, negative = inhibition, inactive:
O=C(CSc1nc(-c2ccccc2)c(-c2ccccc2)o1)N1CCCCC1 4.5%
CCOC(=O)c1ccc(N=c2scc(C)n2CC)cc1 -13.2%
CC1(C)CC(N=C2C=CC3=NC45CCCCC4CC4=C(CCCC4)N5C3=C2)CC(C)(C)N1 (centres undefined) -4.28%
COc1ccc(N=c2scc(C)n2CCCN2CCCC2=O)cc1 1.93%
CCOC(=O)Nc1ccc(=O)n(Cc2c(Cl)cccc2Cl)c1 4.15%
CN(C(=S)NC(=O)C1(C)CC1(Cl)Cl)c1ccccc1 (centres undefined) 6.66%
O=C(NNC(=O)c1ccc(Cl)nc1)c1ccc(Br)cc1 3.91%
Oc1ccc(/C=N/N2CCOCC2)c(O)c1O -4.15%
Nc1cc(=O)[nH]c(SCC(=O)Nc2ccc(Cl)c(Cl)c2)n1 -0.598%
Cc1ccc(NC(=S)N2CCC(NC(=O)c3ccc(F)cc3)CC2)cc1 4.5%
COCC(C)n1c(SCC(=O)NC2CCCCC2C)nc2ccccc2c1=O (centres undefined) -6.67%
Cc1cccc(-n2c(Cn3nc(C)c([N+](=O)[O-])c3C)n[nH]c2=S)c1 4.32%
Cc1csc(SCC(=O)Nc2ccc3c(c2)OCCO3)n1 -0.732%
Cc1[nH][nH]c(=O)c1C(c1ccc(-c2ccc(C(=O)O)cc2)o1)c1c(C)[nH][nH]c1=O -3.01%
COC(=O)c1ccccc1-c1ccc(C(c2c(C)[nH][nH]c2=O)c2c(C)[nH][nH]c2=O)o1 -2.23%
Cc1cccc(C(=O)NCc2nnc(SCC(=O)Nc3nnc(C)s3)n2C)c1 3.02%
O=c1c2cnn(-c3ccccc3)c2nc(-c2ccco2)n1-c1ccccc1 3.67%
Cc1ccc(S(=O)(=O)NC(C(=O)N2CCN(S(=O)(=O)c3cccc(F)c3)CC2)C(C)C)cc1 (centres undefined) 0.222%
Cc1ccccc1NCC(=O)Nc1cc(S(=O)(=O)N2CCCCC2)ccc1C -1.45%
COc1ccccc1OCC(=O)Nc1ccc(S(=O)(=O)N2CCCC2)cc1 1.45%
Cc1ccc(S(=O)(=O)N(C)CC(=O)NCCCn2ccnc2)cc1 -5.32%
CN(c1ccccc1)c1ncnc2c1ncn2C -5.28%
COc1ccc2c(c1)Cc1sc(NC(C)=O)nc1-2 -4.87%
Cc1nn(-c2ccccn2)c2c1C(=O)C(Br)CC2 (centres undefined) -4.7%
CC(=O)c1ccc(N(CC(=O)NCCc2ccccc2)C(=O)c2csnn2)cc1 0.43%
O=C(OCc1ccc([N+](=O)[O-])cc1)c1cc(=O)c2ccccc2o1 5.19%
COc1ccccc1N(CC(=O)NCC1CCCO1)C(=O)CNS(=O)(=O)c1ccc(C)cc1 (centres undefined) 1.22%
O=C1c2ccccc2C(=O)N1CCC(c1ccc(F)cc1)c1ccco1 (centres undefined) 1.01%
COc1ccc(Cc2nnc(NC(=O)C3CC(=O)N(c4ccc(OC)cc4)C3)s2)cc1 (centres undefined) -0.048%
O=C(CN(C(=O)c1csnn1)c1ccc(F)c(Cl)c1)NC1CCCCC1 0.495%
Cc1nc(N)sc1-c1nnc(SCC(=O)Nc2ccccc2C(F)(F)F)n1C -2.66%
CC1=NN(c2ccccc2)C(=O)/C1=C/N(C)C -4.42%
CC(C)(C)NC(=O)COC(=O)c1ccc2c(c1)C(=O)N(Cc1ccco1)C2=O -1.9%
Cn1c(=O)[nH]c(=O)c2c1nc(N/N=C/c1ccncc1)n2Cc1ccc(F)cc1 1.06%
Cc1ccc(-c2csc3nc(CN(C)Cc4ccccc4)[nH]c(=O)c23)cc1 -0.858%
CCC(CC)c1nnc(NC(=O)CCS(=O)(=O)Cc2ccccc2)s1 0.024%
CCCCn1cnc2c(=S)nc(N)[nH]c21 -2.03%
CCn1cc(/C=N\NC(=O)C2(C)CC2(Cl)Cl)c(C)n1 (centres undefined) 6.99%
NNC(=O)c1nc(-c2ccccc2)cc(-c2ccccc2)n1 -1.02%
CC12CCC(C)(c3nc4ccccc4nc31)C2(C)C -0.479%
Cc1cc(C)n(CCC(=O)N2CCN(S(=O)(=O)c3ccccc3)CC2)n1 5.12%
Cc1cccc2c(N=NC(=O)c3ccc(NS(=O)(=O)c4cccs4)cc3)c(O)[nH]c12 -5.5%
Cc1cc(S(=O)(=O)NCc2cccnc2)ccc1F -2.37%
O=C(COc1ncnc2c(Cl)cc(Cl)cc12)N1CCCCC1 -0.554%
Cn1ncc2c(Nc3cccc4ccccc34)ncnc21 2.95%
O=C(NCCN1CCOCC1)NC1(C(F)(F)F)Oc2ccccc2O1 -0.91%
CCCCc1ccc(NC(=O)CSc2nc(=O)n(CCN(CC)CC)c3c2CCCC3)cc1 -5.12%
Cc1cc(SCC(=O)Nc2cccnc2Cl)nc2ccccc12 0.285%
COc1ccc(C(=O)Nn2c(SCC(=O)c3ccc(Cl)cc3)nc3ccccc3c2=O)cc1 -2.62%
Cc1ccc(-c2cc(C(=O)N/N=C/c3ccccc3)n[nH]2)o1 -1.55%
Cc1cc(=O)[nH]c(N/N=C/c2c(C)nn(-c3ccccc3Cl)c2Cl)n1 -1.01%
Cc1ccc(O)c(NC(=O)c2cc3nc4c(c(C(F)(F)F)n3n2)CCc2ccccc2-4)c1 -1.53%
O=C(Nc1cc(F)ccc1F)N1CCN(c2ccnc3cc(Cl)ccc23)CC1 -0.162%
COc1ccc(C(=O)C(OC(=O)c2ccc(C)c(NC(C)=O)c2)c2ccccc2)cc1 (centres undefined) -3.15%
COCCN(C(=O)CNC(=O)c1ccco1)C(C(=O)NC1CCCC1)c1ccc(OC)cc1 (centres undefined) 0.585%
CC1(C)NC(=O)N(CCCOc2ccccc2Br)C1=O -1.93%
CCOc1cc(NC2CS(=O)(=O)CC2O)c(OCC)cc1NC(=O)c1ccccc1 (centres undefined) -10.2%
Cc1ccc(N2C(=O)N(CC(=O)Nc3cccc([N+](=O)[O-])c3C)C(=O)C2C)cc1 (centres undefined) -2.74%
Cc1ccc(NC(=O)CCC(=O)OCC(F)(F)C(F)F)cc1 -4.16%
CC1CCN(CCC(=O)Nc2ccccc2)CC1 -1.04%
O=C(CC(=O)Nc1ccc(Cl)cc1)N/N=C\c1cccc(F)c1 7.1%
CNS(=O)(=O)c1cc(NC(=O)CCCNC(=O)c2ccc(Cl)cc2)ccc1C -3.69%
O=C(NNC(=O)c1ccc(NC(=O)C2CC2)cc1)c1ccc(F)cc1 -4.45%
Cc1ccc(NC(=O)CCn2c(=O)oc3ccccc32)cc1 1.97%
CC1CCCCC12NC(=O)N(CC(=O)NC(=O)NCc1ccco1)C2=O (centres undefined) 5.2%
COc1cccc(CNC(=S)Nc2ccc(Cl)cc2C)c1 2.1%
O=[N+]([O-])c1ccccc1-c1ccc(C(=S)N2CCCC2)o1 -6.85%
Cn1cc(-c2ccccc2C(N)=O)c(=O)c2ccccc21 -1.88%
CC1CCCC(NC(=O)COC(=O)c2c[nH]c(=O)[nH]c2=O)C1C (centres undefined) -1.68%
